# In ChEMBL document CHEMBL1961873, “Compounds: GSK PKIS; Assays: Nanosyn kinase panel” (2012):
# Where “and” joins values, the source holds several entries; their conditions need not be identical. Equal values may be shown once.
# Experiments:
# [1] = tested on: Epidermal growth factor receptor (Homo sapiens), P00533 [T790M]; conditions: at 1 µM
# [2] = tested on: Epidermal growth factor receptor (Homo sapiens), P00533 [L858R,T790M]; conditions: at 0.1 µM
# [3] = tested on: Epidermal growth factor receptor (Homo sapiens), P00533 [L858R,T790M]; conditions: at 1 µM
# [4] = molecular target: Ephrin type-A receptor 2 (Homo sapiens) (UniProt P29317); conditions: at 0.1 µM
# [5] = molecular target: Ephrin type-A receptor 2 (Homo sapiens) (UniProt P29317); conditions: at 1 µM
# [6] = molecular target: T1, Ephrin type-A receptor 3 (Homo sapiens) (UniProt P29320); conditions: at 0.1 µM
# T1 sequence (whole entry): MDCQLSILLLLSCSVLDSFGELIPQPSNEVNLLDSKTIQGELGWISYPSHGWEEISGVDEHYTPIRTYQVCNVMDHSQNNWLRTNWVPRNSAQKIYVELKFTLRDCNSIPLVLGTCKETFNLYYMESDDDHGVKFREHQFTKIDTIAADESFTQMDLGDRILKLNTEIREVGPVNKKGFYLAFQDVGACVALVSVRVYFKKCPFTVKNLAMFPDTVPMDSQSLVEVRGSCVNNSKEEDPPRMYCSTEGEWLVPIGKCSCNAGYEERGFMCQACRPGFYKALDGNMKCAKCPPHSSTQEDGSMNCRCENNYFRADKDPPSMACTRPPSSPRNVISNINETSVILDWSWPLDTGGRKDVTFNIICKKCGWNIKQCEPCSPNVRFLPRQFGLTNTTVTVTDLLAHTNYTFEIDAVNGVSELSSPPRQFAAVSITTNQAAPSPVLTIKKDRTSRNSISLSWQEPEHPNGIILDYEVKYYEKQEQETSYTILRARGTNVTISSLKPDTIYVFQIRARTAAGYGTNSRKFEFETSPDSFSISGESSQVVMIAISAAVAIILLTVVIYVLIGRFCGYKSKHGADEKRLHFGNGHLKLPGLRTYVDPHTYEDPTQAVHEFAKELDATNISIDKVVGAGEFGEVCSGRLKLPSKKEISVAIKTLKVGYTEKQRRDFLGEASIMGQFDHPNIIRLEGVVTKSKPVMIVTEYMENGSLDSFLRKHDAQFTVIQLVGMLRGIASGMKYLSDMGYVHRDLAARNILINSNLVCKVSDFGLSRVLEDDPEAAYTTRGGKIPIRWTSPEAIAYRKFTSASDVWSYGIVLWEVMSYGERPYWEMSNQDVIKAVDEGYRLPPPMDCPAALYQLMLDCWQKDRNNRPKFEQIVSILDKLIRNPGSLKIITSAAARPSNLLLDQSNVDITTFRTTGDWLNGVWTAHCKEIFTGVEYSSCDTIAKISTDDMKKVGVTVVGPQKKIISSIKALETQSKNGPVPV
# [7] = molecular target: T1, Ephrin type-A receptor 3 (Homo sapiens); conditions: at 1 µM
# [8] = molecular target: Ephrin type-A receptor 4 (Homo sapiens) (UniProt P54764); conditions: at 0.1 µM
# Sequence of Ephrin type-A receptor 4 (Homo sapiens) (P54764 whole entry): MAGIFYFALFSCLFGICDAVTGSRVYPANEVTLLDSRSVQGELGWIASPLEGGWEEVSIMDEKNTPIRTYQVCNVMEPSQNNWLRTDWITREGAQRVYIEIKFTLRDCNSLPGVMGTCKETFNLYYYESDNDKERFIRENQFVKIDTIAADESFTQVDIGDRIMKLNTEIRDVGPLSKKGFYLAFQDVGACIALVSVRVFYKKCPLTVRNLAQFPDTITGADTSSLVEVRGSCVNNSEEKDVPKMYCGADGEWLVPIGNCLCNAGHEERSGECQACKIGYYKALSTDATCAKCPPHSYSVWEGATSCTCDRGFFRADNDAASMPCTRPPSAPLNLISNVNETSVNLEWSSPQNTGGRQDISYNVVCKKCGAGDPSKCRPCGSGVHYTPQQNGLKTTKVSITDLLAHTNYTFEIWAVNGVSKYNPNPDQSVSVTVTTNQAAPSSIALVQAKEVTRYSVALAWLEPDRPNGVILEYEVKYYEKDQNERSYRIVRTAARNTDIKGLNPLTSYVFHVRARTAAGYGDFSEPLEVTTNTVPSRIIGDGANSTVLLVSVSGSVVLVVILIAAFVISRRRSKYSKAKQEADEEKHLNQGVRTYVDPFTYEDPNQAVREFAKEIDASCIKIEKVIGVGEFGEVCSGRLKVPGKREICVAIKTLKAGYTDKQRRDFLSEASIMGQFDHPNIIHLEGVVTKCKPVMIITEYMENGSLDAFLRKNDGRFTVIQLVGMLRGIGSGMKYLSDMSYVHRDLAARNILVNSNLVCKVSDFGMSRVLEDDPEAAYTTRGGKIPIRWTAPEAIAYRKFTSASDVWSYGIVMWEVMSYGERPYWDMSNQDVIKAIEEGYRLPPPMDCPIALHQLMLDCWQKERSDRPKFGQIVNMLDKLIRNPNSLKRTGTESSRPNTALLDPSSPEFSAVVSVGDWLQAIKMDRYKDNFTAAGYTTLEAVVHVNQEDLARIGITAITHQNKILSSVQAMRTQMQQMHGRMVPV
# [9] = molecular target: Ephrin type-A receptor 4 (Homo sapiens) (UniProt P54764); conditions: at 1 µM
# [10] = molecular target: T2, Ephrin type-B receptor 2 (Homo sapiens) (UniProt P29323); conditions: at 0.1 µM
# T2 sequence (whole entry): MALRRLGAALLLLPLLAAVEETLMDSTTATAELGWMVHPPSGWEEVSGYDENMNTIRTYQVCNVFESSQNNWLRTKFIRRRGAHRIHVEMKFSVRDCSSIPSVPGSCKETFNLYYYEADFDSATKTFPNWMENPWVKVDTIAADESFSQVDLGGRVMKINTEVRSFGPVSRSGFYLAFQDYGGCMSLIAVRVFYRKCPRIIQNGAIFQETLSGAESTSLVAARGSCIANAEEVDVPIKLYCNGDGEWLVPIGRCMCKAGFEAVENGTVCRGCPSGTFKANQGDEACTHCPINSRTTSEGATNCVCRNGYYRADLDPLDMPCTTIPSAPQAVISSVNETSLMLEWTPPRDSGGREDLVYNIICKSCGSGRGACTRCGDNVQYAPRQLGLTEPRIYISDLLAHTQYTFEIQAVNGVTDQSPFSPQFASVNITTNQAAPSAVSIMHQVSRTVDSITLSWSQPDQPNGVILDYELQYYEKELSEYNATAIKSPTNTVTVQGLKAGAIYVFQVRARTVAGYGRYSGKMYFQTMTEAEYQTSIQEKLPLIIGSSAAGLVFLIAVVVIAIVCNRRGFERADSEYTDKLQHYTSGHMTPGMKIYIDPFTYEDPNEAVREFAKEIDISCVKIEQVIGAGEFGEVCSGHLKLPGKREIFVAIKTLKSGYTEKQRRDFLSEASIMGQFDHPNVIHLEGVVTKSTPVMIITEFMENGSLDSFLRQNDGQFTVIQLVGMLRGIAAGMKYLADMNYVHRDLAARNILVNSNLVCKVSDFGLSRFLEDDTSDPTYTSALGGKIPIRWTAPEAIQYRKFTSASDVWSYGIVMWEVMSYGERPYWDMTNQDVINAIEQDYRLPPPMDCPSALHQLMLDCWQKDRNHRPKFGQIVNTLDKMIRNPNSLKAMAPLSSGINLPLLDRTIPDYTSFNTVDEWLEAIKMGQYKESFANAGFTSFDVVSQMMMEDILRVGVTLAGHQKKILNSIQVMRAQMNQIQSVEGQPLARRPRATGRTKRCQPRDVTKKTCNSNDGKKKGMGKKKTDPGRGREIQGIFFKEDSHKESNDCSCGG
# [11] = molecular target: T2, Ephrin type-B receptor 2 (Homo sapiens); conditions: at 1 µM
# [12] = molecular target: T3, Ephrin type-B receptor 3 (Homo sapiens) (UniProt P54753); conditions: at 0.1 µM
# T3 sequence (whole entry): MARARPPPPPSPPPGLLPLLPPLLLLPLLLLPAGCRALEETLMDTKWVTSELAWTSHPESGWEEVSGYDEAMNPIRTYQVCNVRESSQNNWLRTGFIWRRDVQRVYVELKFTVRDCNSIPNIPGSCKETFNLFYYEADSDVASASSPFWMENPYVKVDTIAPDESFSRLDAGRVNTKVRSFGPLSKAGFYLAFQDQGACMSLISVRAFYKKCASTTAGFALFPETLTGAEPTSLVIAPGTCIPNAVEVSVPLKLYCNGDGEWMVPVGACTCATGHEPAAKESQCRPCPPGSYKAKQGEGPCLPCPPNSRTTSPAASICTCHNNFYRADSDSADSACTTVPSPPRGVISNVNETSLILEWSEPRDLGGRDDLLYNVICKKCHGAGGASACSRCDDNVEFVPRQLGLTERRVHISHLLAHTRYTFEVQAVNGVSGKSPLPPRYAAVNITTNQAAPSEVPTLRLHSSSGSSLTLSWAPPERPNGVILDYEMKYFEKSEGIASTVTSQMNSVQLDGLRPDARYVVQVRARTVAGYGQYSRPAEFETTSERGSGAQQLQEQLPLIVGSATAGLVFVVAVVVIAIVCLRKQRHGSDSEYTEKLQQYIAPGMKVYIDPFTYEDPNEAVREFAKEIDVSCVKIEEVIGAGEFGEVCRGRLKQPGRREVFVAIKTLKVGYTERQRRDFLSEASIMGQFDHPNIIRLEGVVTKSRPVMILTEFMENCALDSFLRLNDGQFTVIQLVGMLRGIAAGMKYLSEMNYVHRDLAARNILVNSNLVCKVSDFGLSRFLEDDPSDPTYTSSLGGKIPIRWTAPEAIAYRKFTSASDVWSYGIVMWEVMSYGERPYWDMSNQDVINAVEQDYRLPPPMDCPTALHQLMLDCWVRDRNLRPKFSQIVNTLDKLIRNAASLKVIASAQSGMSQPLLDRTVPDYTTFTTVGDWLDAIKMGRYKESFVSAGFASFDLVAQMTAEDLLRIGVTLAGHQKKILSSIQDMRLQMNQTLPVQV
# [13] = molecular target: T3, Ephrin type-B receptor 3 (Homo sapiens); conditions: at 1 µM
# [14] = molecular target: T4, Ephrin type-B receptor 4 (Homo sapiens) (UniProt P54760); conditions: at 0.1 µM
# T4 sequence (whole entry): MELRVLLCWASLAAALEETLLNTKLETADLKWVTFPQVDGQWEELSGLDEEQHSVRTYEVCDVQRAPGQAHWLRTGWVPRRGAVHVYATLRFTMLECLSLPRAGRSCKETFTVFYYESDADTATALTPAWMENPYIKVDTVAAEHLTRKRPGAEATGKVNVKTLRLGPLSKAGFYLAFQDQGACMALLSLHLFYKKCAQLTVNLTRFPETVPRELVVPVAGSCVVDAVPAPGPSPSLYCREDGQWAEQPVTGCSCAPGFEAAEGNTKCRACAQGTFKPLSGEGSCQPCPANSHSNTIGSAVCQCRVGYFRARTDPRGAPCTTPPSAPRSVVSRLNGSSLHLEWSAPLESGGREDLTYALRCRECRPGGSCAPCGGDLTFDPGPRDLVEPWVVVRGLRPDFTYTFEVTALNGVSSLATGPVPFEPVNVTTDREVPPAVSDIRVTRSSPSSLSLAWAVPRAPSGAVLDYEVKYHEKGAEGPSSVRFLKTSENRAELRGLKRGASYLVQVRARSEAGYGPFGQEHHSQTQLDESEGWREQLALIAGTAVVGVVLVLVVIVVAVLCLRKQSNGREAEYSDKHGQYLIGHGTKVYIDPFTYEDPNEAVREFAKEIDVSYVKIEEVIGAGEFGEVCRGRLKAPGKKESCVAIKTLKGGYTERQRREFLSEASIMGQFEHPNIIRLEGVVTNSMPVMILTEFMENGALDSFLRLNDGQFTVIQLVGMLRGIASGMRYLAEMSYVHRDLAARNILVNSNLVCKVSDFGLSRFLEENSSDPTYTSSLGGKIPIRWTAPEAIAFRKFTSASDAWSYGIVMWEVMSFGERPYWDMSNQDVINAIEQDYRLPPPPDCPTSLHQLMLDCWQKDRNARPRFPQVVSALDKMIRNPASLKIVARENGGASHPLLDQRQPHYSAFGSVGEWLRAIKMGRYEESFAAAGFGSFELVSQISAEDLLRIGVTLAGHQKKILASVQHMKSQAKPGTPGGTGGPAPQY
# [15] = molecular target: T4, Ephrin type-B receptor 4 (Homo sapiens); conditions: at 1 µM
# [16] = molecular target: Receptor tyrosine-protein kinase erbB-2 (Homo sapiens) (UniProt P04626); conditions: at 0.1 µM
# Sequence of Receptor tyrosine-protein kinase erbB-2 (Homo sapiens) (P04626 whole entry): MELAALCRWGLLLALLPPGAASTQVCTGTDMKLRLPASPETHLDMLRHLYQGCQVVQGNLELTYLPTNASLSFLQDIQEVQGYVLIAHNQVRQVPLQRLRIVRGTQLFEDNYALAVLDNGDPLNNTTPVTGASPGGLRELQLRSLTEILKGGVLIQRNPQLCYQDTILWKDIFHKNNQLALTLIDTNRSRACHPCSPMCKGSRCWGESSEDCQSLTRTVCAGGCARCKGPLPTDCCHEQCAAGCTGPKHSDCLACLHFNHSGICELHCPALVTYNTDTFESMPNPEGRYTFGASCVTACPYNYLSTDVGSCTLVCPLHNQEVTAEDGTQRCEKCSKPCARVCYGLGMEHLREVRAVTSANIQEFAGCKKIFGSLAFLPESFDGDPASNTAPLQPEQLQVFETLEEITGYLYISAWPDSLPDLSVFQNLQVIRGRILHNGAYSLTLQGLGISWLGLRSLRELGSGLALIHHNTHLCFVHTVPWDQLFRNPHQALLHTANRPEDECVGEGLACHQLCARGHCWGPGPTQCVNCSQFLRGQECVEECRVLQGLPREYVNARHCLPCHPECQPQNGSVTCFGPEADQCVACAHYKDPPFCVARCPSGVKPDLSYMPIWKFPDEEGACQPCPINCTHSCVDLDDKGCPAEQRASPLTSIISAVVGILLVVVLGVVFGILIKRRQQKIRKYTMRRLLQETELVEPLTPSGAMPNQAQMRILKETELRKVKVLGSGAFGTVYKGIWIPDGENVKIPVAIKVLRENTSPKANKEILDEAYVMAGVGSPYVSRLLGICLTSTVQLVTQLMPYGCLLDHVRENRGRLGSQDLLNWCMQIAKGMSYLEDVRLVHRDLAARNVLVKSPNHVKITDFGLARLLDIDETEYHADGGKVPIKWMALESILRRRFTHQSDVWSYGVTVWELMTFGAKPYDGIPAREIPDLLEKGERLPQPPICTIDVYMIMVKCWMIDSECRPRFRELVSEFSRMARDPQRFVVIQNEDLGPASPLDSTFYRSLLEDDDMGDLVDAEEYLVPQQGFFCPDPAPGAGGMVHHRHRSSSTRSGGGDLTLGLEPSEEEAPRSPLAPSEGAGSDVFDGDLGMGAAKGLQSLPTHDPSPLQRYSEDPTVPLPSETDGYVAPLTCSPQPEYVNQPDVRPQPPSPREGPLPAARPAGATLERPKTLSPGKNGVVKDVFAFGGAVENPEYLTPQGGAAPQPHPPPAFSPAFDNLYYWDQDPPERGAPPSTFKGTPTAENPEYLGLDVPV
# [17] = molecular target: Receptor tyrosine-protein kinase erbB-2 (Homo sapiens) (UniProt P04626); conditions: at 1 µM
# [18] = molecular target: Receptor tyrosine-protein kinase erbB-4 (Homo sapiens) (UniProt Q15303); conditions: at 0.1 µM
# Sequence of Receptor tyrosine-protein kinase erbB-4 (Homo sapiens) (Q15303 whole entry): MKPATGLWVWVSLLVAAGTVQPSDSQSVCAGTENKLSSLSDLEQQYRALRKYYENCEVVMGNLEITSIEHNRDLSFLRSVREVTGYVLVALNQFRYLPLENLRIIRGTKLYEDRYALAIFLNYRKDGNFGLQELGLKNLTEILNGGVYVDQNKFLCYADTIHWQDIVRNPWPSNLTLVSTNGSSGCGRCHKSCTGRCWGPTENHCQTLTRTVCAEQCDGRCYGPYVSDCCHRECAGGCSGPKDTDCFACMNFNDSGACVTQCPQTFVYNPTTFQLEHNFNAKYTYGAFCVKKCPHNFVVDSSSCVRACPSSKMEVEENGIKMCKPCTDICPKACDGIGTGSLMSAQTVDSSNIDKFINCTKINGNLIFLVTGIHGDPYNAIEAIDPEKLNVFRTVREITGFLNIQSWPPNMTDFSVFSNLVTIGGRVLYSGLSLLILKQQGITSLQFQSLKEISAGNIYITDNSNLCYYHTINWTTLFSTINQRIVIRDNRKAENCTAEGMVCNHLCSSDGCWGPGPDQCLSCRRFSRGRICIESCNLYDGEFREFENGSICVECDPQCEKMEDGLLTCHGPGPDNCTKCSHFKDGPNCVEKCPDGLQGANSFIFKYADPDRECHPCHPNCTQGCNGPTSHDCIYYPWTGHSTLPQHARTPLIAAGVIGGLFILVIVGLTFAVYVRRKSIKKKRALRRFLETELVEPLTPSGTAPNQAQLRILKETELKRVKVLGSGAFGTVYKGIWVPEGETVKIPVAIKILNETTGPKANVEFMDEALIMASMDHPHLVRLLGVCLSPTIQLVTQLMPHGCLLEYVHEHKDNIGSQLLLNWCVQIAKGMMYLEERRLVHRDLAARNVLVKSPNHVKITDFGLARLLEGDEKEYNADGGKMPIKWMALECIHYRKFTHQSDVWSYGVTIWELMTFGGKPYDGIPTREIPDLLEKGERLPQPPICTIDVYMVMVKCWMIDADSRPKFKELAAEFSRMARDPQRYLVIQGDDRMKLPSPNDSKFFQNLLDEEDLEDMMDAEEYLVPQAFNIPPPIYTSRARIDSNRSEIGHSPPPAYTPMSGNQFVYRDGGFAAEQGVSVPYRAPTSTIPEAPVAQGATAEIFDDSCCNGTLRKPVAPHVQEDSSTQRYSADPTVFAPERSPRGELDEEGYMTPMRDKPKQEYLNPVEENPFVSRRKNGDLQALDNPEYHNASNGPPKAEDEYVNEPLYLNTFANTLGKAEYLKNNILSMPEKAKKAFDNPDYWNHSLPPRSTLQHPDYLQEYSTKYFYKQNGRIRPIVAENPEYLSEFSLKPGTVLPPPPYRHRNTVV
# [19] = molecular target: Receptor tyrosine-protein kinase erbB-4 (Homo sapiens) (UniProt Q15303); conditions: at 1 µM
# [20] = molecular target: Tyrosine-protein kinase Fer (Homo sapiens) (UniProt P16591); conditions: at 0.1 µM;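 also: reported figures are averaged percent inhibition of FER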
# Sequence of Epidermal growth factor receptor (Homo sapiens), P00533 [T790M] (P00533 whole entry T790M): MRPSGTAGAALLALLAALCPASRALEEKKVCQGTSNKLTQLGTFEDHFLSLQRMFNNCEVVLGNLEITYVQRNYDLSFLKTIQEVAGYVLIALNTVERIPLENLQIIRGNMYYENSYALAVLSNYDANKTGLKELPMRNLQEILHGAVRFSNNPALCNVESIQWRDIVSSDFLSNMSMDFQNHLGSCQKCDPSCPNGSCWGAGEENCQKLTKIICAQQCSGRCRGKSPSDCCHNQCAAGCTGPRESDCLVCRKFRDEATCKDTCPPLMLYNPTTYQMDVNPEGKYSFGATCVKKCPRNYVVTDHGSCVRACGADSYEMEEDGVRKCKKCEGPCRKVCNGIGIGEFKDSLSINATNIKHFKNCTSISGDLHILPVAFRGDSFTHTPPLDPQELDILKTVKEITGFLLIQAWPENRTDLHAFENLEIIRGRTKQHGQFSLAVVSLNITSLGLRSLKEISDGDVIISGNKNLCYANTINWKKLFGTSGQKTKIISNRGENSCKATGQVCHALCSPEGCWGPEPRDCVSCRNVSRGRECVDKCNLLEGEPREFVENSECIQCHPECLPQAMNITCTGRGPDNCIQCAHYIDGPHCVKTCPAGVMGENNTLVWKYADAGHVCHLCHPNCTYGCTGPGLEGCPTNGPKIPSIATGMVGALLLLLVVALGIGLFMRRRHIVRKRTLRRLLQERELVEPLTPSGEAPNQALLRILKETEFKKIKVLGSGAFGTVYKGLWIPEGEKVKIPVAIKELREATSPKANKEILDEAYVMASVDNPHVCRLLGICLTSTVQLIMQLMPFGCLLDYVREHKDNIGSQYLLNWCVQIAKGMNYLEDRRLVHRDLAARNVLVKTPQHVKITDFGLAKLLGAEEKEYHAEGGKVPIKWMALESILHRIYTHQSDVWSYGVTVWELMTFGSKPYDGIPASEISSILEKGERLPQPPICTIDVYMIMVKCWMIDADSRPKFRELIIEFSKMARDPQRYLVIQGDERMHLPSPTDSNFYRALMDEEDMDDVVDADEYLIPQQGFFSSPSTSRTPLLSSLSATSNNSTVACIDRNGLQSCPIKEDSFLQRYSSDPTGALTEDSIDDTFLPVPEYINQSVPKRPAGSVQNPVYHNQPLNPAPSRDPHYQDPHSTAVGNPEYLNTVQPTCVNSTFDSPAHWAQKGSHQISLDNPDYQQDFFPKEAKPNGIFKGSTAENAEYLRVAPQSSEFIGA
Structure (SMILES),inhibition [1],inhibition [2],inhibition [3],inhibition [4],inhibition [5],inhibition [6] [%],inhibition [7],inhibition [8] [%],inhibition [9],inhibition [10],inhibition [11],inhibition [12],inhibition [13],inhibition [14],inhibition [15],inhibition [16],inhibition [17],inhibition [18],inhibition [19],inhibition [20]
COC(=O)Nc1nc2cc(Oc3ccc(NC(=O)Nc4ccccc4)cc3)ccc2[nH]1,2.64%,-2.44%,2.14%,2.42%,3.37%,4.93,1.33%,8.86,11.2%,5.01%,4.12%,3.87%,1.72%,0.78%,0.42%,3.5%,3.12%,7.18%,7.92%,2.73%
Fc1ccc(Nc2nccc(-c3c(-c4ccc(C(F)(F)F)cc4)nn4ncccc34)n2)cc1F,0.77%,-1.9%,0.06%,2.87%,0.53%,2.83,3.84%,5.7,1.99%,8.38%,6.54%,4.44%,1.93%,2.27%,1.26%,-0.32%,-1.28%,9.22%,10.4%,4.97%
CNC(=O)c1sc(-n2cnc3cc(OC)c(OC)cc32)cc1OCc1ccccc1C(F)(F)F,0.02%,0.49%,1.43%,2.6%,2.61%,3.26,7.45%,7.55,13.2%,5.44%,14%,4.48%,3.52%,0.98%,5.78%,2.12%,3.74%,6.92%,10.3%,2.95%
Cc1cc(O)cc(C)c1/C=C/c1cncc(C(=O)OC(C)(C)C)c1,2.69%,2.41%,0.87%,16.6%,60.8%,11.2,22.4%,31.1,80.6%,23%,68%,17.4%,49.2%,24.8%,70.4%,1.78%,2.48%,8.1%,16.1%,4.09%
Nc1ncnc2occ(-c3ccc(NC(=O)Nc4cc(C(F)(F)F)ccc4F)cc3)c12,-0.24% and 0.54%,0.74% and 1.93%,0.23% and -1.52%,22.4% and 1.32%,80.5% and 57%,–,43.8% and 25.2%,–,77.2% and 77.9%,55.4% and 55.7%,80.2% and 81.5%,26.4% and 1.64%,63.5% and 51.1%,30.6% and 20.3%,84.8% and 72.7%,0.55% and 1.68%,-4.37% and 6.37%,5.76% and -0.4%,4.08% and 3.51%,6.66% and 0.72%
CS(=O)(=O)Nc1ccc(-c2cc(-c3ccccc3)cc(C(N)=O)c2N)cc1,-0.33%,1.11%,1.75%,-3.41%,-2.62%,0.48,-0.2%,1.75,4.07%,6.68%,5.3%,0.56%,2.36%,0.54%,0.87%,1.08%,6.84%,4.73%,11.9%,-2.85%
CC1=C(C(=O)Nc2ccc3[nH]nc(C)c3c2)C(c2ccc(C(F)(F)F)cc2)CC(=O)N1 (stereo not drawn),-0.09%,3.65%,-0.97%,2.9%,2.18%,2.71,2.28%,5.51,5.67%,5.5%,3.69%,5.28%,2.84%,1.98%,4.06%,0.35%,0.13%,9.2%,16%,1.26%
